Data taken from PubChem BioAssay (NCATS).
Records with an inconclusive call do not appear. A call without a number means that no potency is given here. A number with no mark means an inactive call. The source made the active and inactive calls. Calls come from the whole dose curve; as a rule, active = well fitted inhibition curve with a large enough effect; inconclusive = small, poorly fitted or top-dose-only effect; inactive = no such curve, though single readings can be large or run the other way. Where a SMILES comes first, the peptide text is derived from it. [ ]: non-standard residue; d: D form. Hyp = O=C(O)[CH]1C[CH](O)CN1; Phe(ol) = N[CH](CO)Cc1ccccc1; Iva = CC[C](C)(N)C(=O)O; Aib = CC(C)(N)C(=O)O

Key:
[1] = test system: Zika virus NS2B-NS3 protease (unlinked complex); test: Primary screen GU Rhodamine qHTS for Zika virus inhibitors: Unlinked NS2B-NS3 protease assay (AID 1347159); note: nearly all actives have a fitted effect of over 60% in size
Procedure, shortened: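 A qHTS format was used, with compound concentrations ranging up to 114 microM. Each compound was preincubated with 25 nM NS2B-NS3 protease, and the substrate was then added at 1.5 microM. Curves were fitted with a 4-parameter Hill model.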

[2] = test system: Zika virus NS2B-NS3 protease (linked construct); test: Primary screen NINDS Rhodamine qHTS for Zika virus inhibitors (AID 1347160); note: nearly all actives have a fitted effect of over 55% in size
Procedure, shortened: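 Kinetic fluorescence (Ex 480 nm, Em 540 nm) over 15 min with 1.5 microM Rhodamine110 peptide and 25 nM linked protease.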

Compound: C=C1C(=O)O[C@@H]2C[C@H](C)[C@@H]3CC(=O)C(C)=C3C[C@H]12
- Potency [1]: inactive
- Potency [2]: inactive

Compound: C=CC1(C)CC(O)C(C(=C)C(=O)OC)C(O)C1C(=C)CO (stereo unspecified)
- Potency [1]: inactive
- Potency [2]: inactive

Compound: COc1ccc(CN2CCN(C(=O)CCNC(=O)c3ccc(C(C)(C)C)cc3)CC2)cc1
- Potency [1]: inactive
- Potency [2]: inactive

Compound: CC1(NC(=O)c2ccc(C#Cc3cccc(F)c3)cn2)COC1
- Potency [1]: inactive
- Potency [2]: inactive

Compound: Cn1c(=O)c2c(ncn2Cc2ccc(C(C)(C)C)cc2)n(C)c1=O
- Potency [1]: inactive
- Potency [2]: inactive

Compound: O=c1ccc2ccc(OCCCCN3CCN(c4cccc5sccc45)CC3)cc2[nH]1
- Potency [1]: inactive
- Potency [2]: inactive

Compound: CC(C)(O)/C=C/C(=O)[C@](C)(O)[C@H]1[C@H](O)C[C@@]2(C)[C@@H]3CC=C4[C@@H](C[C@H](O[C@@H]5O[C@H](CO)[C@@H](O)[C@H](O)[C@H]5O)C(=O)C4(C)C)[C@]3(C)C(=O)C[C@]12C
- Potency [1]: inactive
- Potency [2]: inactive

Compound: O=C(Nc1nc2cc(C(F)(F)F)cc(NC3CC3)n2n1)c1cccnc1
- Potency [1]: inactive
- Potency [2]: inactive

Compound: OC[C@H]1O[C@@H](OC/C=C/c2ccc(O)cc2)[C@H](O)[C@@H](O)[C@@H]1O
- Potency [1]: inactive
- Potency [2]: inactive

Compound: CCN1C(C)(C)CC(Oc2ccc(C(=O)Nc3ccc(NC(=O)Nc4cc(C(C)(C)C)on4)cc3)nc2)CC1(C)C
- Potency [1]: inactive
- Potency [2]: inactive

Compound: Cc1nc(Nc2ccc(F)cc2)nc(N2CCc3ccccc3C2C)c1C (stereo unspecified)
- Potency [1]: inactive
- Potency [2]: inactive

Compound: O=C(NCCCN1CCC2(CC1)OCc1ccccc12)[C@H]1CCCN1Cc1ccccc1
- Potency [1]: inactive
- Potency [2]: inactive

Compound: Fc1ccc(-c2nc(C3CCNCC3)sc2-c2ccnc(NC3CC3)n2)cc1
- Potency [1]: inactive
- Potency [2]: inactive

Compound: CCC(C)(NC(=O)C(CCC(N)=O)NC(=O)C1CC(O)CN1C(=O)C(C)(C)NC(=O)C(C)(C)NC(=O)C(CC(C)C)NC(=O)CNC(=O)C(NC(=O)C(C)(C)NC(=O)C(C)(C)NC(=O)C(C)(C)NC(=O)C(Cc1ccccc1)NC(C)=O)C(C)C)C(=O)N1CC(O)CC1C(=O)NC(C)(C)C(=O)NC(CO)Cc1ccccc1 (stereo unspecified) (Ac-F[Aib][Aib][Aib]VGL[Aib][Aib][Hyp]Q[Iva][Hyp][Aib][Phe(ol)]; configuration not given here)
- activity change, negative = inhibition [1]: 8.8% [at 19.1 µM]
- outcome [2]: inactive [at 10.7 µM]

Compound: COC1C=C(C)C(O)(CO)C2(C)CCCC(C)(C)C12 (stereo unspecified)
- Potency [1]: inactive
- Potency [2]: inactive

Compound: CCC(C)(OC(C)=O)C(=O)O[C@H]1[C@H](OC(C)=O)[C@]2(CO)[C@H](O)[C@H](O)[C@]3(C)C(=CCC4[C@@]5(C)CC[C@H](O[C@@H]6O[C@H](C(=O)O)[C@@H](O)[C@H](O[C@@H]7OC[C@H](O)[C@H](O[C@@H]8OC[C@H](O)[C@H](O)[C@H]8O)[C@H]7O)[C@H]6O[C@@H]6O[C@H](CO)[C@@H](O)[C@H](O)[C@H]6O)C(C)(C)C5CC[C@]43C)[C@@H]2CC1(C)C (stereo partly specified)
- activity change, negative = inhibition [1]: -1.56% [at 19.1 µM]
- activity change, negative = inhibition [2]: -4.88% [at 10.7 µM]

Compound: Cc1nc2c(C(F)(F)F)cccc2nc1-c1ccc(-c2cccc(S(C)(=O)=O)c2)cc1
- Potency [1]: inactive
- Potency [2]: inactive

Compound: Cc1cccc(C#Cc2cc(F)cc(C#N)c2)n1
- Potency [1]: inactive
- Potency [2]: inactive

Compound: C=C1CC2OC(=O)C(=C)C2C(OC(=O)/C(C)=C\C)CC2(C)OC1=CC2=O (stereo unspecified)
- Potency [1]: inactive
- Potency [2]: inactive

Compound: C=C[C@@]12COC(=O)C(=C)[C@@H]1[C@@H](O)[C@H](C(=C)C(=O)OC)[C@@H](O)C2
- Potency [1]: inactive
- Potency [2]: inactive

Compound: Cc1cc(-c2ncc(-c3cccnc3)cc2/C=C/c2ccccc2)cnc1-c1cccnc1
- Potency [1]: inactive
- Potency [2]: inactive

Compound: CCCCC1CCN(CCCN2C(=O)CCc3ccccc32)CC1
- Potency [1]: inactive
- Potency [2]: inactive

Compound: Cc1ccc(-c2c(C(=O)CCl)n(CCCO)c3ncnc(N)c23)cc1
- Potency [1]: inactive
- Potency [2]: inactive

Compound: CC(=O)O[C@@H]1CC[C@@]2(C)[C@H](CC[C@@H]3[C@@H]2C[C@H](OC(C)=O)[C@]2(C)[C@@H](C(C)=O)CC[C@@H]32)C1
- Potency [1]: inactive
- Potency [2]: inactive

Compound: C=CC(=O)N1CCCC(n2nc(-c3ccc(Oc4ccccc4)cc3)c3c(N)ncnc32)C1 (stereo unspecified)
- Potency [1]: inactive
- Potency [2]: inactive

Compound: Cc1ccc(N2CCN(S(=O)(=O)N3CCCCC3)CC2)c(C)c1
- Potency [1]: inactive
- Potency [2]: inactive

Compound: Cc1csc2c(N[C@@H](C)CN3CCN(S(=O)(=O)c4ccc(Cl)c(Cl)c4)CC3)ncnc12
- Potency [1]: inactive
- Potency [2]: inactive

Compound: C[C@H](Nc1ncnc2nc[nH]c12)c1cc2cccc(Cl)c2c(=O)n1-c1ccccc1
- Potency [1]: inactive
- Potency [2]: inactive

Compound: CCO[C@H]1CN(C2CCC(O)(c3ccc4c(c3)OCO4)CC2)C[C@@H]1NC(=O)CNC(=O)c1cccc(C(F)(F)F)c1 (stereo partly specified)
- Potency [1]: inactive
- Potency [2]: inactive

Compound: COc1ccc(S(=O)(=O)n2cnc3cc(C)c(C)cc32)cc1
- Potency [1]: inactive
- Potency [2]: inactive

Compound: COCC(=O)NC/C=C/c1ccc2ncnc(Nc3ccc(Oc4ccc(C)nc4)c(C)c3)c2c1
- Potency [1]: inactive
- Potency [2]: inactive

Compound: CC(=O)Nc1cccc(Nc2ncnc(N3CCC(OCc4ccc(OC(F)(F)F)cc4)CC3)n2)c1C
- Potency [1]: inactive
- Potency [2]: inactive

Compound: O=C(NCCCNc1nc(Nc2cccc(CN3CCOCC3)c2)ncc1C1CC1)C1CCC1
- Potency [1]: inactive
- Potency [2]: inactive

Compound: CCCN(CCc1ccsc1)C1CCc2c(O)cccc2C1 (stereo unspecified)
- Potency [1]: inactive
- Potency [2]: inactive

Compound: Cc1ccc(NC(=O)N2CCN(c3nc(N)nc4sc(-c5cccnc5)nc34)CC2)cc1
- Potency [1]: inactive
- Potency [2]: inactive

Compound: COc1ccc(-c2csc(NC(=O)[C@H]3CCCCN3S(=O)(=O)c3ccc(C)cc3)n2)cc1
- Potency [1]: inactive
- Potency [2]: inactive

Compound: CN(C)c1ccnc2sc3c(=O)n(N4CCCCCC4)cnc3c12
- Potency [1]: inactive
- Potency [2]: inactive

Compound: CNC(=O)c1cc(Oc2ccc(NC(=O)c3cccc(C(F)(F)F)c3)cc2)ccn1
- Potency [1]: inactive
- Potency [2]: inactive

Compound: CC(=O)NC[C@H]1CN(c2ccc(N3CCSCC3)c(F)c2)C(=O)O1
- Potency [1]: inactive
- Potency [2]: inactive

Compound: CN(C)C(=O)Nc1cc(-c2ccccc2)ccc1N(C)C
- Potency [1]: inactive
- Potency [2]: inactive

Compound: C[C@@H]1C[C@H]2O[C@@]3(O[C@@H]2C(C)(C)O)C(O)[C@@]2(C)C4CCC5C(C)(C)[C@@H](O[C@H]6OC[C@H](O)[C@@H](O)[C@@H]6O)CC[C@@]56C[C@@]46CC[C@]2(C)C13 (stereo partly specified)
- Potency [1]: inactive
- Potency [2]: inactive

Compound: COc1ccc(OC)c(-c2ccc(NC(=O)c3ccncc3F)cc2)c1
- Potency [1]: inactive
- Potency [2]: inactive

Compound: COc1cc(/C=N\NC(=O)c2ccc3c(c2)OCO3)ccc1OCc1ccccc1
- Potency [1]: inactive
- Potency [2]: inactive

Compound: COc1ccc(CCN(C)CCCOc2nsc(-c3ccccc3)n2)cc1OC
- Potency [1]: inactive
- Potency [2]: inactive

Compound: COCCN(C(=O)c1cc(OC)c(OC)c(OC)c1)c1nc(-c2ccccc2)cs1
- Potency [1]: inactive
- Potency [2]: inactive

Compound: Cc1onc(-c2ccccc2)c1C(=O)N1CCN(c2ccc([N+](=O)[O-])cc2Cl)CC1
- Potency [1]: inactive
- Potency [2]: inactive

Compound: C/C(=C/C=C\C=C\Cc1cnco1)[C@@H](O)C(C)(C)C(N)=O
- Potency [1]: inactive
- Potency [2]: inactive

Compound: Cn1nc(C(C)(C)C)cc1C(=O)N[C@@H](Cc1cccc(Cl)c1)C(=O)NCC#N
- Potency [1]: inactive
- Potency [2]: inactive

Compound: COc1cc(N2CCC(N)CC2)ccc1Nc1ncc(Cl)c(-c2c[nH]c3ccccc23)n1
- Potency [1]: inactive
- Potency [2]: inactive

Compound: CC1(C)CN(C(=O)c2ccc(-c3cccc4nc(NC(=O)C5CC5)nn34)cc2)C1
- Potency [1]: inactive
- Potency [2]: inactive

Compound: COc1ccccc1-c1ccc(-c2cn(C(=O)N3CCCCC3Cc3ccccc3)nn2)cc1 (stereo unspecified)
- Potency [1]: inactive
- Potency [2]: inactive

Compound: CC(=O)O[C@H]1CC2C(COC(=O)CC(C)C)=CO[C@@H](OC(=O)CC(C)C)C2[C@]12CO2 (stereo partly specified)
- Potency [1]: inactive
- Potency [2]: inactive

Compound: CC(=O)Nc1cccc(-c2csc(Nc3cc(C)ccn3)n2)c1
- Potency [1]: inactive
- Potency [2]: inactive

Compound: COc1cc2ncnc(Nc3ccc(O)c(Br)c3)c2cc1OC
- Potency [1]: inactive
- Potency [2]: inactive

Compound: N#CSc1cc(SC#N)c(N)nc1N
- Potency [1]: inactive
- Potency [2]: inactive

Compound: CC(=O)O[C@@H]1C[C@@]23C[C@@]24CC[C@H](O[C@@H]2OC[C@H](O)[C@H](O)[C@H]2O)C(C)(C)[C@@H]4CC[C@H]3[C@]2(C)[C@@H](O)C34O[C@H](C[C@@H](C)[C@@H]3[C@@]12C)[C@@H](C(C)(C)O)O4
- Potency [1]: inactive
- Potency [2]: inactive

Compound: CC(CCC1(O)OC2CC3C4CC=C5C[C@@H](O[C@@H]6O[C@H](CO)[C@@H](O[C@@H]7O[C@@H](C)[C@H](O)[C@@H](O)[C@H]7O)[C@H](O)[C@H]6O[C@@H]6O[C@@H](C)[C@H](O)[C@@H](O)[C@H]6O)CC[C@]5(C)C4CC[C@]3(C)[C@@]2(O)[C@@H]1C)CO[C@@H]1O[C@H](CO)[C@@H](O)[C@H](O)[C@H]1O (stereo partly specified)
- Potency [1]: inactive
- Potency [2]: inactive

Compound: COc1cc2c(cc1NS(=O)(=O)c1ccc(Br)cc1C)n(C)c(=O)n2C
- Potency [1]: inactive
- Potency [2]: inactive

Compound: CCCCNc1ncc(-c2ccc(CN3CCOCC3)cn2)c(NC2CCC(O)CC2)n1 (stereo unspecified)
- Potency [1]: inactive
- Potency [2]: inactive

Compound: CC(C)n1nc(C#Cc2ccccc2)c2c(N)ncnc21
- Potency [1]: inactive
- Potency [2]: inactive

Compound: CC(C)(Cc1nc(-c2ccc(O)cn2)no1)C(=O)NC1=C(C(=O)O)CCCC1
- Potency [1]: inactive
- Potency [2]: inactive

Compound: CCc1cc2c(cc1CC)CC(NCC(O)c1ccc(O)c3[nH]c(=O)ccc13)C2 (stereo unspecified)
- Potency [1]: inactive
- Potency [2]: inactive

Compound: C=C1CC2OC(=O)C(COC)C2C(OC(=O)/C(C)=C\C)CC2(C)OC1=CC2=O (stereo unspecified)
- Potency [1]: inactive
- Potency [2]: inactive

Compound: CC(C)c1cc(-c2ccc(F)c3ccccc23)nc(N)n1
- Potency [1]: inactive
- Potency [2]: inactive

Compound: C=C(C)Cn1c(SCC(=O)c2cccs2)nc2sc3c(c2c1=O)CCCC3
- Potency [1]: inactive
- Potency [2]: inactive

Compound: O=C(NNc1nc2cc(F)ccc2n2cccc12)c1cnccn1
- Potency [1]: inactive
- Potency [2]: inactive

Compound: COC(CCc1ccc(O)cc1)CC(=O)CCc1ccc(O)cc1 (stereo unspecified)
- Potency [1]: inactive
- Potency [2]: inactive

Compound: COc1cc(O)c2c(c1)C1OC1C[C@H](O)[C@H](O)C(=O)/C=C\C[C@H](C)OC2=O (stereo partly specified)
- Potency [1]: inactive
- Potency [2]: inactive
